IL-1B inflam inh – blocks inflammasome-driven IL-1 beta release; THP-1 LPS/ATP IL-1B secretion, AlphaLISA, 16 h; active compounds read low; activity change, % at 57.5 µM; actives 4.7% (n = 360,000); in the data active = activity change below about -50%; inconclusive = mostly about -30% to -49%
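THP-1 cells pretreated 1 hr with compounds (up to 57.5 uM final), then stimulated with LPS (250 ng/mL final) plus ATP (1.25 mM final); secreted IL-1B measured by AlphaLISA after 16 hr, decreased signal indicating inhibition.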
ELG1 DNA repair – ELG1-dependent DNA repair inhibition; HEK293T ELG1-luciferase reporter, luminescence, 16 h; DNA damage induced by 5-fluorouridine; Potency, µM (titrated, usually from 46.1 µM), for inactives: top-dose activity change, negative = inhibition, usual class: inhibitors; actives 2.3% (n = 330,000); AID 504467; note: potency is the fitted concentration of half-maximal effect; nearly all actives have a fitted effect of over 55% in size
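Overnight (16 hr) co-exposure of 2,000 cells/well to 5-fluorouridine and compound at 37 °C preceded detection. Luciferase was quantified via ONE-Glo luminescence; loss of signal denotes inhibition.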
DT40 TDP1 no CPT – qHTS for Inhibitors of human tyrosyl-DNA phosphodiesterase 1 (TDP1): qHTS in cells in absence of CPT; DT40 Tdp1-/- hTDP1 cells, no CPT, ATP luminescence, 48 h; actives 15% (n = 420,000); AID 686978, 2013; Potency, µM (top dose mostly 46.2 µM), for inactives: at the top dose activity change, negative = growth inhibition, usual class: inhibitors; note: potency is the fitted concentration of half-maximal effect; nearly all actives have a fitted effect of over 55% in size
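Chicken DT40 Tdp1-/- cells stably complemented with human TDP1 were seeded at 400 cells/well with DMSO in place of 20 nM camptothecin. After compound pinning, cells grew at least 48 hr at 37 °C; viability read by CellTiter-Glo luminescence.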
HT1080-NT tox – kills 2HG-producing HT-1080-NT fibrosarcoma cells; HT-1080-NT fibrosarcoma viability, CellTiter-Glo ATP luminescence, 48 h; actives 1.6% (n = 360,000); Potency, µM (top dose mostly 46.1 µM), for inactives: at the highest dose activity, negative = less viability, most hits filed as cytotoxic;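 note: NT is the 2HG producing partner of a matched IDH1 knockdown line; potency is the fitted concentration of half-maximal effect; 0% = DMSO-treated cells and -100% = media-only wells without cells; nearly all actives have a fitted effect of over 55% in size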
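750 cells/well, RPMI + 5% FBS; 2 h settle, compound pin-transfer, 48 h at 37 degrees C. CellTiter-Glo 10 min RT, luminescence. Normalized to DMSO and media-only wells.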
TDP1 cell CPT – DT40-hTDP1 cell growth loss with CPT; chicken DT40 Tdp1-/-;hTDP1 cells + 20 nM CPT, ATP luminescence, 48 h; Potency, µM (highest dose often 46.2 µM), inactives show at the top dose activity change, negative = growth inhibition, hits mostly inhibitors; actives 12% (n = 420,000); note: potency is the fitted concentration of half-maximal effect; nearly all actives have a fitted effect of over 55% in size
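Chicken DT40 Tdp1-/- cells complemented with human TDP1, 400 cells/well, exposed to compounds plus 20 nM camptothecin for at least 48 h at 37 C; viability read as ATP content by CellTiter-Glo luminescence.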
HT1080 IDH1KD tx – HT-1080 IDH1 knockdown cell toxicity (counter line); HT-1080 IDH1 knockdown viability, ATP luminescence, 48 h; Potency, µM (doses to about 46.1 µM), without a hit: top-dose activity, negative = toxicity, hits mostly cytotoxic; actives 2% (n = 360,000); AID 686971;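 note: potency is the fitted concentration of half-maximal effect; 0% = DMSO wells and -100% = cell-free medium wells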
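Cytotoxicity counter-line: IDH1KD HT-1080, 48 h, CellTiter-Glo. Curves classed by r2, magnitude and activity.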
* hit, by the source's call; ? = inconclusive; . = no result shown; [ ] = another dose, or the depositor's remark. Shown are actives, neighbours in structure and some others; about 19% of the full set was active somewhere. Unless noted, calls come from the whole dose curve; as a rule, active = well fitted curve in the direction sought with a large enough effect; inconclusive = small, poorly fitted or top-dose-only effect, or another doubt; inactive = no such curve, though single readings can be large; an effect the other way counts as inactive or inconclusive. Unless noted, % is set by controls: 0 for no effect and ±100 for the full control effect.

SMILES | IL-1B inflam inh | ELG1 DNA repair | DT40 TDP1 no CPT | HT1080-NT tox | TDP1 cell CPT | HT1080 IDH1KD tx
COc1ccc2c(c1)CCc1cnc(-n3ncc(C(=O)N(C)CC4CCCN(C)C4)c3C)nc1-2 (centres undefined) | . | . | -10% | . | -11% | .
COc1cc2[nH]c(=O)n(CCCCCC(=O)N3CCN(c4ccccn4)CC3)c(=O)c2cc1OC | 11 | ? | ? | -1% | ? | 12%
Cc1csc(N/N=C/c2ccc([N+](=O)[O-])cc2)n1 | -10 | ? | ? | ? | 0% | ?
Cc1ccc(C(=O)CCNc2ccccc2)o1 | -2 | . | 8.2µM* | 18% | ? | 11%
CC(C)=C[C@@H]1C[C@H](C)[C@H]2CC[C@H](C)c3c(O)c(O)c(C)c1c32 | -8 | 20% | ? | -1% | 21µM* | -4%
COc1cccc(-c2nc(CC(=O)O)cs2)c1OC | 5 | ? | 2% | 11% | -4% | 12%
CCOc1cc(NC(=O)C2CC2)c(OCC)cc1NC(=O)c1ccccn1 | -12 | ? | 18µM* | 13% | 18µM* | 10%
CC(=O)ON(C(C)=O)S(=O)(=O)c1ccc(Cl)cc1 | . | . | 2% | . | 6% | .
O=C(O)CSC1CC(=O)N(c2ccc(Br)cc2)C1=O (centres undefined) | -9 | -4% | 17% | -23% | ? | -8%
COc1ccc(Cn2c(CNS(=O)(=O)c3ccc(Cl)s3)nc3cccnc32)cc1 | . | . | 16µM* | . | ? | .
O=C(O)[C@H]1/C(=C/CO)O[C@@H]2CC(=O)N21 | . | . | -14% | . | -1% | .
CCCCCCCCCCCCCCC(O)C[N+](C)(CCO)CCO (centres undefined) | -100* | . | 3.7µM* | ? | 2.3µM* | 18µM*
C=CCc1c(C)[nH]c2c(OC)cccc2c1=S | 8 | -18% | 18µM* | -20% | 13µM* | -3%
Cc1ccc(NC(=O)CSc2ccc(C(N)=O)cc2[N+](=O)[O-])cc1 | 13 | ? | ? | -26% | ? | ?
CN1CCN(c2nc3c(c(=O)n(C)c(=O)n3C)n2Cc2ccc(Cl)cc2)CC1 | -22 | -22% | ? | -18% | -9% | -12%
CCOC(=O)c1c(C)[nH]c(C(=O)N/N=C/c2ccc(OC)c(OC)c2)c1C | 15 | -9% | 0.92µM* | 14% | 1.2µM* | ?
COc1ccc2c(C)c(CCC(=O)NCc3ccccc3OC)c(=O)oc2c1 | . | . | -23% | . | -23% | .
COc1cccc(-c2nc(SCC(=O)Nc3ccc4c(c3)OCCO4)c(-c3ccccc3)[nH]2)c1 | . | . | 18µM* | . | 23µM* | .
CN(CC(=O)Nc1cccc(F)c1)C(=O)CN1C(=O)NC2(CCCCC2)C1=O | 3 | 1% | 21µM* | -1% | ? | -2%
Fc1ccc(-c2nc(-c3c[nH]c4ccccc34)cs2)cc1 | . | . | -17% | . | -30% | .
O=C(CNS(=O)(=O)c1ccc(Br)s1)NCCc1ccc(Cl)cc1 | -12 | 26% | ? | 4% | -15% | -4%
COc1cc2ccccc2cc1C(=O)N/N=C/c1cccs1 | 33 | . | 1.8µM* | ? | 2.3µM* | 4.1µM*
CC(C)(C)NC(=O)C(c1ccc(C(F)(F)F)cc1)n1c(=O)c(-c2ccccc2)nc2ccccc21 (centres undefined) | 33 | . | ? | -1% | 18µM* | 0%
CC(CCc1ccc(O)cc1)N1CCOc2c(O)cc(-c3nc4ccccc4s3)cc2C1 (centres undefined) | . | . | 16µM* | . | 18µM* | .
O=C(CC1C[C@H](C(=O)N2CCOCC2)[C@@]2(CCC3CCCC3)c3[nH]c4ccccc4c3CCN2C1=O)NCc1cccc(C(F)(F)F)c1 (some centres undefined) | 3 | . | ? | 16% | 23µM* | 10%
SMILES | IL-1B inflam inh | ELG1 DNA repair | DT40 TDP1 no CPT | HT1080-NT tox | TDP1 cell CPT | HT1080 IDH1KD tx
Cc1cccc(C(c2sc3nc(-c4ccco4)nn3c2O)N2CCN(Cc3ccccc3)CC2)c1 (centres undefined) | . | . | -29% | . | -23% | .
Cc1cc(NC(=O)CN2C(=O)/C(=C/c3ccc(C(C)C)cc3)SC2=S)no1 | -6 | . | ? | 5% | ? | 12%
CCc1nc(SCC(=O)Nc2ccc(N(C)C)cc2)n[nH]1 | -11 | 11% | 4.6µM* | -1% | 4.6µM* | 1%
Cc1nn(C)cc1S(=O)(=O)Nc1ncccn1 | 7 | 2% | 2% | 18% | 9% | 10%
O=[N+]([O-])c1ccc(C=CC=Cc2ccccc2)cc1 | -26 | . | ? | 11% | -23% | 15%
COc1ccccc1N1CCN(C(C)C(=O)Nc2ccc(S(=O)(=O)N3CCOCC3)cc2)CC1 (centres undefined) | 11 | 3% | 13µM* | 5% | ? | 12%
CCSc1ncc(Cl)c(C(=O)Nc2ccc(S(=O)(=O)N(C)c3ccccc3)cc2)n1 | . | . | 12µM* | . | 12µM* | .
Cc1[nH]c2ccccc2c1C(=O)C(=O)NC1CC(=O)N(c2cccc(F)c2)C1 (centres undefined) | . | . | ? | . | -1% | .
CCOc1ccccc1NC(=O)Cn1c(=O)ccc2cc(S(=O)(=O)N3CCC(C)CC3)ccc21 | . | . | 26µM* | . | ? | .
CC1CN(C(=O)N2c3ccccc3Sc3ccccc32)CC(C)O1 (centres undefined) | -1 | 12% | 12µM* | -19% | 12µM* | -27%
Cc1ccc(OCCn2ccnc2)c(C)c1 | -14 | 12% | 9% | -8% | -9% | -4%
CCCCNc1c(-c2ccc(OC)c(SC(C)CC)c2)nc2ccc(Cl)cn12 (centres undefined) | -66* | -20% | 26µM* | 7% | 26µM* | -5%
CCOC(=O)c1c(NC(=O)C(C)Sc2cn(CCNC(=O)c3ccc(OC)c(OC)c3)c3ccccc23)sc2c1CCC2 (centres undefined) | . | . | ? | . | 21µM* | .
COC(=O)c1cccc(/C=N/NC(N)=S)c1O | -26 | 5% | 0.26µM* | ? | 0.18µM* | 8%
OC(CNCc1ccccc1F)(c1ccc(F)cc1)c1ccc(F)cc1 | -80* | -18% | ? | -25% | -20% | -27%
COc1ccc(N2CCN(C(=O)c3ccc(CNS(=O)(=O)c4cc(C)ccc4C)cc3)CC2)cc1 | -15 | -20% | 15µM* | -15% | 21µM* | ?
O=C(C[n+]1ccc(/C=C/c2c[nH]c3ccccc23)c2ccccc21)c1ccccc1 | . | . | ? | . | -8% | .

High-throughput results deposited in PubChem BioAssay by National Center for Advancing Translational Sciences (NCATS).
